# PubChem BioAssay AID1566 (Sanford-Burnham Center for Chemical Genomics, 2009)
# Several values for one entry are separate records, joined by “and”; a condition that tells them apart may be missing. Equal entries are not always repeated. In all, about 290,000 compounds went through this assay and about 1,800 (0.62%) were called active. Many of the other results were omitted from the sample, so actives are more common in it than they were. Values without a mark were called inactive. No stated cut-off is given here; in the data, active means inhibition above about 50%; inactive means the rest.
# Experiment: NOD2 signaling inhibitors, cell-based, luminescence, uHTS, HEK293 (AID 1566)
# Conditions: HEK293 NOD2/NF-kB luciferase reporter, at 4 µM, stronger effect = higher value
row,SMILES,inhibition
1,CCOCCCNS(=O)(=O)c1ccc(NC(=O)c2ccccc2)cc1,11.3%
2,COc1cccc(C(=O)NNC(=O)C(=O)Nc2ccc(C)c(Cl)c2)c1,78.2% (active)
3,Cc1ccc(C(=O)O/N=C(\N)c2ccccn2)cc1,-94.8%
4,COc1ccc(OC)c(S(=O)(=O)Nc2ccc(OCC(=O)O)cc2)c1,3.3%
5,CCc1ccc(-c2nnn(CCC(=O)OC)n2)cc1,54.4% (active)
6,O=C(c1ccc(N2CCN(C(=O)c3ccc(F)cc3F)CC2)cc1)c1cccc(F)c1,10.3%
7,CCOC(=O)CSc1nc2sc3c(c2c(=O)[nH]1)CCCC3,8.9%
8,Cc1cccc(-n2c(C)cc(C=C3C(=O)c4ccccc4C3=O)c2C)c1,57.4% (active)
9,C=CCc1cccc2cc(C(=O)Nc3ccccc3C(=O)O)c(=O)oc12,62.4% (active)
10,O=C(O)c1ccc(Nc2nc3ccccc3nc2NS(=O)(=O)c2cccs2)cc1,7.1%
11,CCN(CC)c1ccc2cc(-c3nc4ccccc4[nH]3)c(=O)oc2c1,-69.7%
12,COc1ccc(NC(=O)CSc2ccc(-c3sc(C)nc3C)nn2)cc1OC,5.8%
13,COC(=O)c1ccccc1NS(=O)(=O)c1ccc(NC(C)=O)cc1,1.9%
14,CC(C)(C)OC(=O)C(C)(C)O/N=C(\C(=O)O)c1csc(N)n1,12.5%
15,CC1CCCN(c2ncnc3c2cnn3-c2ccc(Cl)cc2)C1 (stereo not drawn),86.2% (active)
16,CCC(C)(C)c1ccc(OCCCC[n+]2ccccc2)c(C(C)(C)CC)c1,12%
17,O=C(N/N=C/c1ccco1)c1ccc(NC(=O)c2ccccc2Cl)cc1,-2.4%
18,CCOC(=O)N1CCN(C(=O)c2ccc3c(c2)NC(=O)/C(=C/c2ccccc2)S3)CC1,9.6%
19,Cc1nn(-c2ccccc2Cl)c(Cl)c1/C=N/Nc1cccc(C(=O)O)c1,-183%
20,COc1ccc(C(O)(C(C)C)C(CN2CCOCC2)c2ccccc2)cc1 (stereo not drawn),8.6%
21,S=C(NCc1cccnc1)Nc1cccc2ccccc12,-6.2%
22,COc1ccc2oc(=O)c(C(C)=O)cc2c1,19.5%
23,CCC1(CC)NC(=O)N(CC(=O)NC(=O)NCc2ccccc2)C1=O,-0.6%
24,CC(C)Cn1c(=O)c(C(=O)Nc2cnccn2)c(O)c2ccccc21,16.2%
25,COc1ccccc1COc1ccc2c(C)c(CC(=O)O)c(=O)oc2c1C,10.3%

row,SMILES,inhibition
1,Cc1ncc(CO)c(CNc2ccc(Oc3ccccc3)cc2)c1O,50.4% (active)
2,COc1ccc(OC)c(N2C(=O)CC(C(C)c3ccccc3)C2=O)c1 (stereo not drawn),9.7%
3,COc1ccc(OC(=O)Nc2ccccc2)cc1,-3.6%
4,O=C(CN1C(=O)c2ccccc2S1(=O)=O)c1ccccc1,52.5% (active)
5,COc1cccc(CN2C(=O)C(C)N(C(=O)c3c(F)cccc3F)c3ccccc32)c1 (stereo not drawn),45.6%
6,COc1ccc(NC(=O)N2CCCC(c3nc(-c4ccc(C(C)C)cc4)no3)C2)cc1 (stereo not drawn),42.1%
7,COCc1cc(C)nc(Nc2ccccc2OC)c1C#N,3%
8,COc1ccccc1N1CCN(C(=O)c2cc(C(=O)N3CCN(c4ccccc4OC)CC3)cc([N+](=O)[O-])c2)CC1,3.5%
9,CCn1c(C)c(C(C)=O)c(N2CCN(c3ccc(OC)cc3)CC2)nc1=S,12.6%
10,O=C(CN1C(=O)c2ccccc2S1(=O)=O)c1ccc(O)c(O)c1,42.4%
11,Cc1cc(C2=NNC(=NCCc3ccccc3)SC2)c(C)n1CC1CCCO1 (stereo not drawn),-32.5%
12,O=C(CSc1nc(-c2ccco2)cc(C(F)(F)F)n1)N1CCSCC1,13.4%
13,COc1ccc(-n2c3c(cc(C(=O)NCc4ccco4)c2=O)C(=O)CC(C)(C)C3)cc1,10.7%
14,CC1(C)CC(=O)C=C(C(=O)N2CCCC(C(=O)c3cccc(C(F)(F)F)c3)C2)O1 (stereo not drawn),15.7%
15,Cc1cc2ncn(C3CC(=O)N(C)C3=O)c2cc1C (stereo not drawn),10.1%
16,Cc1cccc(NC(=O)CCC(=O)Nc2nnc(C(F)(F)F)s2)c1,8.6%
17,CC1(C)CC1C(=O)Nc1ccc([N+](=O)[O-])cc1Br (stereo not drawn),9.5%
18,O=C1CC(N2CCN(C/C=C/c3ccccc3)CC2)C(=O)N1Cc1cccs1 (stereo not drawn),7.5%
19,O=[N+]([O-])c1ccc(N2CCN(c3ccc(Cl)nn3)CC2)c(Cl)c1,-52.2%
20,Cc1c(NC(=O)c2ccccc2)cccc1[N+](=O)[O-],21.3%
21,Cc1ccc(C)c(C(=O)CN2C(=O)c3ccccc3S2(=O)=O)c1,-15%
22,CC(C)C(NC(=O)C(NC(=O)C1O[C@@H]2OC(C)(C)O[C@@H]2[C@H]2OC(C)(C)O[C@@H]12)C(C)C)C(=O)O (stereo partly drawn),20%
23,CC1CCN(S(=O)(=O)c2ccc(S(=O)(=O)N3CCCC3)cc2)CC1,-1.3%
24,CCN(CC)S(=O)(=O)c1ccc2nnn(O)c2c1,-3.6%
25,CS(=O)(=O)N(CC(=O)NCCSCc1ccccc1Cl)c1ccc(F)cc1,3%

row,SMILES,inhibition
1,CCc1c(C)nc2c(Br)cccc2c1SCCC#N,10.1%
2,Oc1ccc(N=Nc2c(O)ccc3ccccc23)cc1,17%
3,Cc1ccc2[nH]cc(/C=C/c3cc[n+](C)cc3)c2c1,48%
4,CC(C)(C)C(=O)Nc1cc2nn(-c3ccccc3)nc2cc1Cl,76.2% (active)
5,CC(=O)Nc1cc2nn(-c3ccccc3)nc2cc1Cl,-133%
6,Cc1cc(/C=c2/sc3nc4ccccc4n3c2=O)c(C)n1-c1ccccn1,3.6%
7,CCOCC(=O)Nc1cccc(Br)c1,-5.5%
8,O=C(COc1cccc(C(F)(F)F)c1)Nc1ccc(S(=O)(=O)N2CCCC2)cc1,-5.9%
9,CCOc1ccc(CN(C)CC(=O)Nc2cc(OC)c([N+](=O)[O-])cc2C)cc1,-8%
10,O=C(COc1ccccc1)Nc1nc(-c2ccc(S(=O)(=O)N3CCOCC3)cc2)cs1,25.3%
11,CC(=O)c1c(C)[nH]c(C(=O)OCC(=O)Nc2cc(Cl)ccc2[N+](=O)[O-])c1C,5.7%
12,O=C(O)c1cccc(CN2C(=O)S/C(=C/c3ccccc3[N+](=O)[O-])C2=O)c1,19.8%
13,COc1ccccc1CNC(=O)N1CCN(c2ccccc2Cl)CC1,4%
14,COc1ccccc1/C=C/C(=O)/C=C/c1ccccc1O,50.2% (active)
15,O=C(Nc1nnc(S(=O)(=O)N2CCCCC2)s1)c1ccc(Cl)cc1,47.8%
16,C(C#CCCCCCCCCC[n+]1ccccc1)#CCCCCCCCCC[n+]1ccccc1,68% (active)
17,COc1ccccc1-n1c(-c2ccccc2)c[n+]2c1CCc1ccccc1-2,49% and 41.3%
18,Cc1c(CCC(=O)O)c(=O)oc2c(C)c(OCc3cc4c(cc3Cl)OCO4)ccc12,35%
19,CCC(=O)C1CCCN(C(=O)c2ccc3nc(-c4cccc(OC)c4)oc3c2)C1 (stereo not drawn),-51.5%
20,CN(c1cc(=O)n2ccccc2n1)C1CCCCC1,-19.5%
21,COc1ccc(S(=O)(=O)N/N=C\c2ccc([N+](=O)[O-])o2)c(OC)c1,52.1% (active)
22,CCCCc1c(C)c(C#N)c2nc3ccccc3n2c1NCCN(C)C,-20.8%
23,COC(=O)c1ccc(OCC2c3cc(OC)c(OC)cc3CCN2C(C)=O)cc1 (stereo not drawn),6.9%
24,Nc1c(-c2n[nH]c(=S)n2-c2ccc(Cl)cc2Cl)cnn1-c1ccccc1,-0.1%
25,O=S(=O)(c1ccccc1)N1CCC(O)(CSc2ccc(Cl)cc2)CC1,56.9% (active)

row,SMILES,inhibition
1,O=C(NCC(=O)N1CCN(c2ccccc2)CC1)c1ccccc1,-11.2%
2,Cc1nc(N2CCN(c3ccccn3)CC2)c2c(C)c(C(=O)Nc3ccc(F)cc3F)sc2n1,3.4%
3,CC(C)C(=O)OCc1cn(-c2ccc(Cl)c(Cl)c2)nn1,10.3%
4,CCn1cc([N+](=O)[O-])c(C(=O)Nc2nc(-c3ccc(C)cc3)c(C)s2)n1,3%
5,Cc1ccc(/C=N/NC(=O)CSc2nc3ccccc3c(=O)n2-c2ccccc2C)s1,-0.2%
6,CC(C)CNC(=O)CSc1nc2scc(-c3ccccc3)c2c(=O)[nH]1,37.7%
7,CCC(=O)Nc1cc2nn(-c3ccccc3)nc2cc1Cl,-189%
8,COc1cccc(N2CC(C(=O)Nc3nnc(SCCN4CCOCC4)s3)CC2=O)c1 (stereo not drawn),14.1%
9,Fc1ccccc1CNc1ncnc2sccc12,56.7% (active)
10,c1ccc2c(c1)nc(-c1ccncc1)n2CCNc1nc(CN2CCCCC2)cs1,18.5%
11,Cc1ccc(S(=O)(=O)c2c(N)n(CCN3CCOCC3)c3nc4ccccc4nc23)cc1C,-39.8%
12,COc1ccc([N+](=O)[O-])c(S(=O)(=O)c2ccc(Cl)cc2)n1,60.3% (active)
13,O=C(c1ccc(Oc2ccc([N+](=O)[O-])cc2Cl)cc1)N1CCCC1,15.1%
14,Cc1ccc2[nH]c(C)c(/C=C/c3cc[n+](C)cc3)c2c1,29.1%
15,Cc1ccc(C2CC(c3cccs3)=NN2C(=O)CCl)cc1 (stereo not drawn),37.3%
16,CC(=O)c1cccc(NC(=O)C2C3CCC(C3)C2C(=O)O)c1 (stereo not drawn),4.1%
17,CC(=O)c1ccc(S(=O)(=O)N(C)C(C)CCc2ccco2)cc1 (stereo not drawn),54.3% (active)
18,COc1ccc(Cl)c(OC)c1C(=O)NC(=O)Nc1nc(C)nc(C)n1,3.1%
19,CCOC(=O)c1sc2nc(C)nc(NCc3ccc(F)cc3)c2c1C,45.8%
20,COc1ccc(/C=N/n2c(SC)nnc2-c2ccccc2)c(OC)c1OC,-38.9%
21,CCc1oc2ccccc2c1C(=O)c1cc(Br)c(O)c(Br)c1,51.8% (active)
22,CCN(CC)c1ccc2cc(C(N)=O)c(=O)oc2c1,-17.6%
23,C=C(C)COc1ccc(-c2nc(N)nc(C)c2-c2ccc(OC)cc2)c(O)c1,20.5%
